This is an account of results in PubChem BioAssay (NCI).

What all share (test): NCI-60 one-dose screen, 48 h (100 = growth as untreated, 0 = no growth, -100 = all killed)
What all share (conditions): 10 µM unless noted

For experiment [1], the system named is T-47D breast.
Experiment [2] relates to BT-549 breast.
The subject of experiment [3] is MDA-MB-435 melanoma.
The test system of experiment [4] is MCF7 breast.
In experiment [5] the test system is HCT-116 colon.
The test system of experiment [6] is HCC-2998 colon.
For experiment [7], the system named is KM12 colon.
Experiment [8] has as its system SW-620 colon.

Where “and” joins values, the source holds several entries; their conditions need not be identical. Equal entries are not always repeated. About 83,000 compounds went through this panel and 20% of them were active in at least one assay; those are over-represented in the sample as a whole.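 Activity criterion: percent growth below 10, measured after cells in 96-well plates were exposed to a single compound concentration for 48 hours.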 Calls of active or inactive are those of the source.

With `CN(C)C(=S)N(C)C`, the growth is 98.5% (inactive) in experiment [1]; 107% (inactive) in experiment [2]; 112% (inactive) in experiment [3]; 107% (inactive) in experiment [4]; 99.3% (inactive) in experiment [5]; 103% (inactive) in experiment [6]. For the same molecule, the growth in experiment [7] is 109% (inactive).
Regarding `Nc1ccccc1SC(CC(=O)c1ccccc1)c1cccc([N+](=O)[O-])c1` (stereo not drawn), the growth in experiment [1] is 88.3% (inactive) and 90% (inactive); in experiment [2] it was 103% (inactive) and 88.9% (inactive); in experiment [3], 102% (inactive) and 85.5% (inactive); in experiment [8], 14.1% (inactive) and 1.5% (active); in experiment [4], 19.3% (inactive) and 19% (inactive); in experiment [5] it was -71.2% (active) and -58.6% (active). For the same molecule, the growth in experiment [7] is 73.9% (inactive).
For the molecule `OCc1ccccc1F`, the growth in experiment [1] is 95.9% (inactive); in experiment [2] it was 82.4% (inactive); in experiment [3] it was 97.6% (inactive); in experiment [4] it was 72.2% (inactive); in experiment [5], 58.2% (inactive); in experiment [7], 107% (inactive).
In the case of `CCN(CC)Cc1cc2[nH]c3c4ccc(Cl)cc4ncc3c2cc1OC`, the growth in experiment [1] was 99.2% (inactive) and 94.2% (inactive); in experiment [2], 75.1% (inactive) and 82.2% (inactive); in experiment [3] it was 1.09% (active) and 44% (inactive); in experiment [8] it was 4.64% (active) and 25.5% (inactive); in experiment [4], 16.5% (inactive) and 64.2% (inactive); in experiment [5], -3.8% (active) and 7.95% (active). The growth in experiment [7] was 2.32% (active) and 42.7% (inactive).
Regarding `N#Cc1c[nH]n2ccnc12`, the growth in experiment [1] is 92.3% (inactive); in experiment [2], 98.3% (inactive); in experiment [3], 114% (inactive); in experiment [4] it was 102% (inactive); in experiment [5] it was 95.2% (inactive); in experiment [6], 113% (inactive). In experiment [7], the growth was 109% (inactive).
In the case of `O=C1C(=O)c2ccccc2C(O)=C1CC=C(Cl)Cl`, the growth in experiment [1] is 80.8% (inactive) and 69% (inactive); in experiment [2] it was 63% (inactive) and 71.6% (inactive); in experiment [3], 43.8% (inactive) and 52.5% (inactive); in experiment [8] it was 50.1% (inactive) and 52.6% (inactive); in experiment [4], 37.9% (inactive) and 44.7% (inactive); in experiment [5], 27.9% (inactive) and 40% (inactive). In addition, the growth in experiment [7] was 48.1% (inactive) and 45.8% (inactive).
Consider `COc1ccc(CCNC(=S)NN)cc1OC`, for which the growth in experiment [1] is 98.8% (inactive); in experiment [2], 118% (inactive); in experiment [3], 111% (inactive); in experiment [4], 93.9% (inactive); in experiment [5] it was 84.2% (inactive); in experiment [7], 94.2% (inactive).
With `Clc1ccc2c(c1)N(C1CCCN(Cc3ccccc3)C1)c1ccccc1S2` (stereo not drawn), the growth was 69% (inactive) in experiment [1]; 61.2% (inactive) in experiment [2]; 5.2% (active) in experiment [3]; 18.4% (inactive) in experiment [4]; 12.1% (inactive) in experiment [5]; 23% (inactive) in experiment [6]. Besides, in experiment [7], the growth was 33.7% (inactive).
Turning to `Cc1cnc(N)s1`, the growth in experiment [1] was 90.2% (inactive); in experiment [2] it was 100% (inactive); in experiment [3], 104% (inactive); in experiment [4], 95.4% (inactive); in experiment [5], 95.8% (inactive); in experiment [6] it was 92% (inactive). In experiment [7], the growth was 103% (inactive).
Consider `N#Cc1c(N)nc2c(c(-c3ccc(Cl)cc3)nn2-c2ccccc2)c1C#N`, for which the growth in experiment [1] was 97.4% [100 µM] (inactive); in experiment [2] it was 94.2% [100 µM] (inactive); in experiment [3], 104% [100 µM] (inactive); in experiment [8], 107% [100 µM] (inactive); in experiment [4] it was 97.1% [100 µM] (inactive); in experiment [5], 94.7% [100 µM] (inactive). In experiment [7], the growth was 103% [100 µM] (inactive).
For `COc1ccc2oc3c(ccc[n+]3C)c(=O)c2c1`, the growth in experiment [1] is 85.9% (inactive); in experiment [2] it was 103% (inactive); in experiment [3], 105% (inactive); in experiment [4], 100% (inactive); in experiment [5] it was 101% (inactive); in experiment [6] it was 117% (inactive). The growth in experiment [7] is 108% (inactive).
For `Nc1ccc(O)c(C(=O)O)c1`, the growth in experiment [1] is 95% (inactive) and 104% (inactive) and 106% (inactive); in experiment [2], 76.3% (inactive) and 111% (inactive) and 92.6% (inactive); in experiment [3] it was 99.8% (inactive) and 101% (inactive) and 108% (inactive); in experiment [4], 86.4% (inactive) and 102% (inactive) and 107% (inactive); in experiment [5], 98.7% (inactive) and 99.9% (inactive) and 85.5% (inactive); in experiment [6] it was 107% (inactive) and 104% (inactive) and 99.9% (inactive). Further, the growth in experiment [7] was 101% (inactive) and 107% (inactive) and 91.5% (inactive).
As to `Cc1cc2ccccc2c2cc3ccccc3cc12`, the growth in experiment [1] was 48% (inactive); in experiment [2] it was 93.7% (inactive); in experiment [3], 100% (inactive); in experiment [4] it was 33.8% (inactive); in experiment [5], 93.8% (inactive); in experiment [7] it was 82.1% (inactive).
Consider `CCN(CC)C(=S)SCCO`, for which the growth in experiment [1] is 101% (inactive); in experiment [2], 144% (inactive); in experiment [3], 111% (inactive); in experiment [8], 106% (inactive); in experiment [4], 104% (inactive); in experiment [5] it was 107% (inactive). In experiment [7], the growth is 105% (inactive).
Regarding `Oc1cccnc1CN1CCOCC1`, the growth is 93.1% (inactive) in experiment [1]; 118% (inactive) and 115% (inactive) in experiment [2]; 109% (inactive) and 99.3% (inactive) in experiment [3]; 95.2% (inactive) and 90.7% (inactive) in experiment [4]; 104% (inactive) and 103% (inactive) in experiment [5]; 102% (inactive) and 99.6% (inactive) in experiment [6]. In addition, the growth in experiment [7] was 112% (inactive) and 108% (inactive).
As to `O=C1c2cccnc2-c2ncccc21`, the growth was 98.9% [100 µM] (inactive) in experiment [1]; 104% [100 µM] (inactive) in experiment [2]; 103% [100 µM] (inactive) in experiment [3]; 109% [100 µM] (inactive) in experiment [4]; 107% [100 µM] (inactive) in experiment [5]; 112% [100 µM] (inactive) in experiment [6]. The growth in experiment [7] is 103% [100 µM] (inactive).
Regarding `CCOc1ccc(/C=C\C(=O)O)cc1`, the growth in experiment [1] is 122% (inactive); in experiment [2], 125% (inactive); in experiment [3], 107% (inactive); in experiment [4] it was 95.2% (inactive); in experiment [5], 119% (inactive); in experiment [6], 109% (inactive). Further, the growth in experiment [7] was 106% (inactive).
For the molecule `O=C(N=C1C(=O)C2(CCCCC2)C2(N=C(c3ccccc3)OC2=O)C12CCCCC2)c1ccccc1` (stereo not drawn), the growth in experiment [1] is 35.7% (inactive); in experiment [2], 86.9% (inactive); in experiment [8] it was 71.5% (inactive); in experiment [4], 51.3% (inactive); in experiment [5] it was 39.5% (inactive); in experiment [6], 59.2% (inactive). Besides, in experiment [7], the growth was 55.6% (inactive).
`Nc1[nH][nH]c(=O)c1N=Nc1ccccc1`: the growth was 113% (inactive) and 102% (inactive) in experiment [1]; 101% (inactive) and 133% (inactive) in experiment [2]; 97.5% (inactive) and 114% (inactive) in experiment [8]; 92.9% (inactive) and 94.5% (inactive) in experiment [4]; 104% (inactive) and 102% (inactive) in experiment [5]; 97.9% (inactive) and 104% (inactive) in experiment [6]. In addition, the growth in experiment [7] was 105% (inactive) and 106% (inactive).
Turning to `CCCCCc1cc[n+](CC(=O)c2ccccc2)cc1`, the growth is 95.4% (inactive) and 101% (inactive) in experiment [1]; 95.9% (inactive) in experiment [2]; 96.7% (inactive) and 104% (inactive) in experiment [8]; 104% (inactive) and 93.7% (inactive) in experiment [4]; 95.3% (inactive) and 91.9% (inactive) in experiment [5]; 105% (inactive) in experiment [6]. Also, the growth in experiment [7] is 102% (inactive) and 104% (inactive).
`COC(=O)c1cc(C(=O)OC)cc([N+](=O)[O-])c1`: the growth in experiment [1] is 111% (inactive); in experiment [2] it was 91.6% (inactive); in experiment [4], 98% (inactive); in experiment [5], 95.3% (inactive); in experiment [6], 99.2% (inactive); in experiment [7] it was 112% (inactive).
Turning to `COc1ccc(/C=C/C(=O)O)cc1OC`, the growth in experiment [1] was 107% (inactive) and 106% (inactive); in experiment [2], 107% (inactive) and 111% (inactive); in experiment [4], 97.9% (inactive) and 102% (inactive); in experiment [5], 99.5% (inactive) and 105% (inactive); in experiment [6] it was 119% (inactive) and 102% (inactive); in experiment [7], 109% (inactive).
On to `Cc1cc(Cl)nc(Nc2ccccc2)n1`, for which the growth in experiment [1] is 90.4% (inactive); in experiment [2] it was 108% (inactive); in experiment [8] it was 104% (inactive); in experiment [4] it was 93.7% (inactive); in experiment [5], 93.1% (inactive); in experiment [7], 97.8% (inactive).
On to `CC(C)(C(=O)c1cccnc1)c1cccnc1`, for which the growth was 96.2% (inactive) and 111% (inactive) in experiment [1]; 103% (inactive) and 136% (inactive) in experiment [2]; 102% (inactive) and 93.8% (inactive) in experiment [4]; 108% (inactive) and 111% (inactive) in experiment [5]; 101% (inactive) and 113% (inactive) in experiment [7].
As for `N=c1sc2ccccc2n1CC(=O)O`, the growth in experiment [1] is 95.8% (inactive); in experiment [2], 99.2% (inactive); in experiment [8], 103% (inactive); in experiment [4] it was 99% (inactive); in experiment [5], 95.7% (inactive); in experiment [6], 108% (inactive). The growth in experiment [7] is 106% (inactive).
As for `NNc1ncnc2cccc(Cl)c12`, the growth was 90.6% (inactive) in experiment [1]; 112% (inactive) in experiment [2]; 104% (inactive) in experiment [8]; 96.6% (inactive) in experiment [4]; 98.1% (inactive) in experiment [5]; 104% (inactive) in experiment [6]. Besides, the growth in experiment [7] is 106% (inactive).
For `Cc1c(O)nc(N)[nH]c1=O`, the growth is 114% (inactive) in experiment [1]; 116% (inactive) in experiment [2]; 102% (inactive) in experiment [8]; 99% (inactive) in experiment [4]; 103% (inactive) in experiment [5]; 92.8% (inactive) in experiment [6]. Further, in experiment [7], the growth is 106% (inactive).
For `OCCS`, the growth in experiment [1] was 92.8% (inactive); in experiment [2], 134% (inactive); in experiment [8], 109% (inactive); in experiment [4] it was 94.1% (inactive); in experiment [5], 103% (inactive); in experiment [6], 93.9% (inactive). In addition, the growth in experiment [7] is 103% (inactive).
